SMILES strings stand for the structures. Calls of active or inactive are those of the source. Rule for the calls: active = hit-call score of the fitted dose curve at least 0.9, where 1 is the maximum; inactive = score below 0.9.

Read-out in assay [1]: Vascular endothelial growth factor receptor 2 (Homo sapiens) (UniProt P35968)
Nature of the assay: BSK_4H_VEGFRII: BioMAP Diversity Plus: 4H Assay for Vascular endothelial growth factor receptor 2 (VEGFR2) Biomarker Activity (AID 2283031). The conditions noted are these: primary human endothelial cells (HUVEC); actives raise or lower the signal. In outline:
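Primary human umbilical vein endothelial cells in the BioMAP 4H system were dosed with test chemical, and 24 h later VEGFRII was measured by ELISA. Activity was fitted bidirectionally against DMSO as negative control and baseline.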

Read-out in assay [2]: Human Leukocyte Antigen - DR isotype (HLADR), HLA-DRA (gene 3122)
The experiment in a line: BSK_BE3C_HLADR: BioMAP Diversity Plus: BE3C Assay for Human Leukocyte Antigen - DR isotype (HLADR) Biomarker Activity (AID 2283032). Particulars: primary human bronchial epithelial cells; actives raise or lower the signal. The method, boiled down: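 Signal came from an ELISA for HLA-DR in human bronchial epithelial primary cells harvested 24 h after treatment; gain- and loss-of-signal fitting used DMSO controls as reference.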

Read-out in assay [3]: Vascular cell adhesion molecule 1 (VCAM1), VCAM1 (gene 7412)
The experiment in a line: BSK_4H_VCAM1: BioMAP Diversity Plus: 4H Assay for Vascular cell adhesion molecule 1 (VCAM1) Biomarker Activity (AID 2283033).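 For outcome: cell-surface VCAM-1 protein measured by ELISA.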 Particulars: primary human endothelial cells (HUVEC); actives raise or lower the signal. The method, boiled down: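 Endpoint derived from bidirectional fitting against DMSO controls of VCAM-1 ELISA signal in umbilical vein endothelial cells sampled at 24 h following treatment.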

Read-out in assay [4]: Monokine induced gamma interferon (MIG), CXCL9 (gene 4283)
The experiment in a line: BSK_BE3C_MIG: BioMAP Diversity Plus: BE3C Assay for Monokine induced gamma interferon (MIG) Biomarker Activity (AID 2283035).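 For outcome: MIG protein measured by ELISA in BE3C cultures after 24 h of dosing.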 The conditions noted are these: primary human bronchial epithelial cells; actives raise or lower the signal. In outline:
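MIG level was determined by ELISA after 24 h chemical treatment of primary human bronchial epithelial cells. Values were fitted bidirectionally with DMSO as the negative control and activity baseline.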

Read-out in assay [5]: Transforming growth factor beta 1 (TGFb1), TGFB1 (gene 7040)
Nature of the assay: BSK_BE3C_TGFb1: BioMAP Diversity Plus: BE3C Assay for Transforming growth factor beta 1 (TGFb1) Biomarker Activity (AID 2283036;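 for outcome: TGF-b1 protein level measured by ELISA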). The conditions noted are these: primary human bronchial epithelial cells; actives raise or lower the signal. The method, boiled down:
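In this human primary bronchial epithelial system, an ELISA quantified TGF-b1 one day after dosing. Endpoint changes in either direction were fitted relative to DMSO.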

Read-out in assay [6]: Plasminogen activator inhibitor-1 (PAI1), SERPINE1 (gene 5054)
The experiment in a line: BSK_BE3C_PAI1: BioMAP Diversity Plus: BE3C Assay for Plasminogen activator inhibitor-1 (PAI1) Biomarker Activity (AID 2283037). The conditions noted are these: primary human bronchial epithelial cells; actives raise or lower the signal. In outline:
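PAI-1 biomarker levels in treated human bronchial epithelial cells are determined by ELISA at 24 h. Both increases and decreases relative to DMSO are fitted.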

Read-out in assay [7]: urokinase plasminogen activator (uPA), PLAU (gene 5328)
Nature of the assay: BSK_BE3C_uPA: BioMAP Diversity Plus: BE3C Assay for urokinase plasminogen activator (uPA) Biomarker Activity (AID 2283038).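 For outcome: uPA protein level quantified by ELISA in cell cultures; uPA read one day after compound addition.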 The conditions noted are these: primary human bronchial epithelial cells; actives raise or lower the signal. In outline: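 Human primary bronchial epithelial cells were exposed to chemical for 24 h, then uPA levels were measured by ELISA. Responses were fitted bidirectionally against DMSO as negative control and baseline. Parallel SRB staining of total protein gauged overt cytotoxicity.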

Read-out in assay [8]: Urokinase-type plasminogen activator receptor (uPAR), PLAUR (gene 5329)
Nature of the assay: BSK_BE3C_uPAR: BioMAP Diversity Plus: BE3C Assay for Urokinase-type plasminogen activator receptor (uPAR) Biomarker Activity (AID 2283039).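 For outcome: cells exposed to compound for one day before measurement.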 The conditions noted are these: primary human bronchial epithelial cells; actives raise or lower the signal. The method, boiled down: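 A uPAR ELISA serves as the readout, taken 24 h after treating primary human bronchial epithelial cells. Responses in either direction are fitted against DMSO, which defines baseline activity.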

Read-out in assay [9]: Interleukin-6 (IL6), IL6 (gene 3569)
Nature of the assay: BSK_CASM3C_IL6: BioMAP Diversity Plus: CASM3C Assay for Interleukin-6 (IL6) Biomarker Activity for (AID 2283040). Particulars: primary human coronary artery smooth muscle cells; actives raise or lower the signal.

Read-out in assay [10]: Tissue plasminogen activator (tPA), PLAT (gene 5327)
Nature of the assay: BSK_BE3C_tPA: BioMAP Diversity Plus: BE3C Assay for Tissue plasminogen activator (tPA) Biomarker Activity (AID 2283041).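 For outcome: tPA level quantified by ELISA one day after compound addition.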 Particulars: primary human bronchial epithelial cells; actives raise or lower the signal. The method, boiled down: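 Bidirectional curve fitting relative to DMSO defined activity, with tPA detected by ELISA in chemically treated human bronchial epithelial primary cells at 24 hours.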

Read-out in assay [11]: Interleukin-8 (IL8), CXCL8 (gene 3576)
The experiment in a line: BSK_CASM3C_IL8: BioMAP Diversity Plus: CASM3C Assay for Interleukin-8 (IL8) Biomarker Activity (AID 2283042).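 Note: IL-8 protein level quantified by ELISA.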 Particulars: primary human coronary artery smooth muscle cells; actives raise or lower the signal.

Read-out in assay [12]: Human Leukocyte Antigen - DR isotype (HLADR), HLA-DRA (gene 3122)
The experiment in a line: BSK_CASM3C_HLADR: BioMAP Diversity Plus: CASM3C Assay for Human Leukocyte Antigen - DR isotype (HLADR) Biomarker Activity (AID 2283043).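 Note: cell-surface HLA-DR protein level quantified by ELISA.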 The conditions noted are these: primary human coronary artery smooth muscle cells; actives raise or lower the signal.

Read-out in assay [13]: Macrophage colony-stimulating factor (MCSF), CSF1 (gene 1435)
The experiment in a line: BSK_CASM3C_MCSF: BioMAP Diversity Plus: CASM3C Assay for Macrophage colony-stimulating factor (MCSF) Biomarker Activity (AID 2283044).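 Note: M-CSF protein amount quantified by ELISA after 24 h exposure.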 The conditions noted are these: primary human coronary artery smooth muscle cells; actives raise or lower the signal.

Read-out in assay [14]: Low-density lipoprotein receptor (LDLR), LDLR (gene 3949)
The experiment in a line: BSK_CASM3C_LDLR: BioMAP Diversity Plus: CASM3C Assay for Low-density lipoprotein receptor (LDLR) Biomarker Activity (AID 2283045).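 Note: LDLR protein level on the cell surface quantified by ELISA.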 The conditions noted are these: primary human coronary artery smooth muscle cells; actives raise or lower the signal.

Read-out in assay [15]: Monocyte Chemoattractant Protein-1 (MCP1), CCL2 (gene 6347)
The experiment in a line: BSK_CASM3C_MCP1: BioMAP Diversity Plus: CASM3C Assay for Monocyte Chemoattractant Protein-1 (MCP1) Biomarker Activity (AID 2283046).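 Note: MCP-1 level quantified by ELISA 24 h after dosing.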 The conditions noted are these: primary human coronary artery smooth muscle cells; actives raise or lower the signal.

Assay [16] is described as follows: BSK_CASM3C_Proliferation: Cell Proliferation Assessment in the BioMAP Diversity Plus: CASM3C Assay (AID 2283047).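 Note: sulforhodamine B total protein stain as relative cell number at 560 nm; sub-confluent cells exposed 48 h before staining; fitted both ways against DMSO so gain or loss of cell number.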 The conditions noted are these: primary human coronary artery smooth muscle cells.
Read-out in assay [17]: Monokine induced gamma interferon (MIG), CXCL9 (gene 4283)
Nature of the assay: BSK_CASM3C_MIG: BioMAP Diversity Plus: CASM3C Assay for Monokine induced gamma interferon (MIG) Biomarker Activity (AID 2283048). The conditions noted are these: primary human coronary artery smooth muscle cells; actives raise or lower the signal.

The nature of assay [18]: BSK_CASM3C_SRB: Viability Assessment in the BioMAP Diversity Plus: CASM3C Assay (AID 2283050).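 Note: total protein by SRB staining as cytotoxicity measure in parallel cultures.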 Particulars: primary human coronary artery smooth muscle cells.
Read-out in assay [19]: serum amyloid A (SAA), SAA1 (gene 6288)
The experiment in a line: BSK_CASM3C_SAA: BioMAP Diversity Plus: CASM3C Assay for serum amyloid A (SAA) Biomarker Activity (AID 2283049).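 Note: SAA protein level quantified by ELISA.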 The conditions noted are these: primary human coronary artery smooth muscle cells; actives raise or lower the signal.

Consider `Cc1ccc(C(C)C)c(O)c1`, for which the outcome in assay [1], in [2], in assay [3], in assay [4], in assay [5] and in [6] was inactive. Further, the outcome in assay [7], in assay [8], in assay [9], in assay [10], in [11] and in [12] was inactive. The result in assay [13], in assay [14], in assay [15], in assay [16], in assay [17] and in assay [18] was inactive.

Turning to `COc1cc(C=O)ccc1O`, the outcome in [1], in assay [2], in assay [3], in assay [4], in assay [5] and in assay [6] was inactive. In addition, the outcome in assay [7], in [8], in assay [9], in [10], in assay [11] and in [12] was inactive. In addition, the result in assay [13], in [14], in assay [15], in assay [16], in assay [17] and in assay [19] was inactive. Further, the outcome in [18] was inactive.

As to `COc1cc(S(=O)(=O)O)c(C)cc1N=Nc1c(O)ccc2cc(S(=O)(=O)O)ccc12`, the result in assay [1], in assay [2], in [3], in assay [4], in assay [5] and in [6] was inactive. Further, the outcome in [7], in [8], in assay [9], in assay [10], in assay [11] and in assay [12] was inactive. Moreover, the outcome in assay [13], in assay [14], in assay [15], in [16], in [17] and in assay [19] was inactive. Besides, the result in assay [18] was inactive.

By AC50 is commonly meant the midpoint of the concentration-response curve, whichever way the signal moves. In the case of `CCCCC(CC)COC(=O)CC(C(=O)OCC(CC)CCCC)S(=O)(=O)O` (stereo unspecified), the outcome in assay [1], in [9], in [11], in [12], in [13] and in assay [14] was inactive. The outcome in assay [15], in assay [16], in assay [17], in assay [19] and in assay [18] was inactive. The AC50 is 7.52 µM (active) in [2]; 34.5 µM (active) in assay [3]; 8.91 µM (active) in assay [4]; 6.71 µM (active) in assay [5]; 11.5 µM (active) in assay [6]; 11.1 µM (active) in [7]. Also, the figures for the AC50 in assay [8] and in assay [10] were 11.9 µM (active) and 11.6 µM (active), respectively.

Regarding `Cc1cccc([N+](=O)[O-])c1C`, the result in [1], in assay [2], in assay [3], in assay [4], in [5] and in assay [6] was inactive. Further, the result in assay [7], in assay [8], in assay [9], in [10], in assay [11] and in assay [12] was inactive. In addition, the result in [13], in assay [14], in assay [15], in [16], in assay [17] and in [19] was inactive. The result in assay [18] was inactive.

Take `c1cc(-c2ccncc2)ccn1`: the outcome in [1], in assay [2], in assay [3], in assay [4], in assay [5] and in assay [6] was inactive. Besides, the result in [7], in [8], in assay [9], in assay [10], in [11] and in assay [12] was inactive. Also, the outcome in assay [13], in assay [14], in assay [15], in [16], in assay [17] and in assay [19] was inactive. In assay [18], the result was inactive.

Consider `CCCCN(CCCC)CCCC`, for which the result in assay [1], in assay [2], in [3], in assay [4], in [5] and in [6] was inactive. For the same molecule, the result in assay [7], in [8], in [9], in [10], in [11] and in assay [12] was inactive. For the same molecule, the result in assay [13], in assay [14], in [15], in assay [16], in assay [17] and in assay [19] was inactive. Also, the result in assay [18] was inactive.

Turning to `CC1=C(/C=C/C(C)=C/C=C/C(C)=C/CO)C(C)(C)CCC1`, the outcome in [1], in [4], in assay [5], in assay [6], in [7] and in assay [8] was inactive. For the same molecule, the outcome in assay [9], in assay [10], in assay [11], in assay [12], in assay [13] and in assay [14] was inactive. In addition, the outcome in [15], in [17], in assay [19] and in assay [18] was inactive. Also, the AC50 in [2] was 18 µM (active); in [3] it was 31.1 µM (active); in assay [16] it was 20.9 µM (active).

For the origin of these results see PubChem BioAssay (EPA / NIEHS).
